Reference: PubChem BioAssay AID1159580 (chemical genetic matrix, 2015)
Values joined by “and” are separate entries in the source; they are usually repeats but may differ in a detail not shown here. Equal values may be shown once. In all, about 5,500 compounds went through this assay and about 2,000 (36%) were called active. Another 18% or so got no clear call; they are omitted. Cut-off read from the data, not from the text of the source: active = normalized growth mostly below about 0.91 (no sharp cut-off); inconclusive = no clear call, values can overlap the other calls; inactive = mostly above about 0.92. The list shows a part of the results.

Experiment: chemical genetic growth profiling, strain panel (AID 1159580);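 note: tested at 20 µM; growth read once vehicle control cultures reached saturation at 30 °C; 1 = growth at the plate median or of vehicle wells; lower values mean less growth of the strain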
Conditions: growth OD

Measured: normalized growth

CCC1(C)CC(=O)NC1=O (stereo unspecified)
inactive: S. cerevisiae deletion strains, locus YJR075W, strain HOC1, stronger effect = lower value 1.01 | S. cerevisiae deletion strains, locus YKL009W, strain mrt4, stronger effect = lower value 1.03 | S. cerevisiae deletion strains, locus YKL068W, stronger effect = lower value 1.01 | S. cerevisiae deletion strains, locus YKL085W, strain MDH1 (second series), stronger effect = lower value 1.01 | S. cerevisiae deletion strains, locus YKL085W, strain MDH1, stronger effect = lower value 1.01 | S. cerevisiae deletion strains, locus YKL160W, strain elf1, stronger effect = lower value 0.992 | S. cerevisiae deletion strains, locus YKL190W, strain CNB1, stronger effect = lower value 1.02 | S. cerevisiae deletion strains, locus YKR001C, strain vps1, stronger effect = lower value 1.01 | S. cerevisiae deletion strains, locus YKR026C, strain gcn3, stronger effect = lower value 0.979 | S. cerevisiae deletion strains, locus YKR091W, strain srl3, stronger effect = lower value 0.972 | S. cerevisiae deletion strains, locus YLL001W, strain dnm1, stronger effect = lower value 0.967 | S. cerevisiae deletion strains, locus YLL026W, stronger effect = lower value 0.98 | S. cerevisiae deletion strains, locus YLL041C, strain sdh2, stronger effect = lower value 0.995 | S. cerevisiae deletion strains, locus YLR027C, strain aat2, stronger effect = lower value 0.975 | S. cerevisiae deletion strains, locus YLR039C, strain RIC1, stronger effect = lower value 1.03 | S. cerevisiae deletion strains, locus YLR058C, strain SHM2, stronger effect = lower value 1.02 | S. cerevisiae deletion strains, locus YLR102C, strain apc9, stronger effect = lower value 1.01 | S. cerevisiae deletion strains, locus YLR113W, strain HOG1, stronger effect = lower value 0.966 | S. cerevisiae deletion strains, locus YLR221C, strain rsa3, stronger effect = lower value 0.987 | S. cerevisiae deletion strains, locus YLR258W, strain gsy2, stronger effect = lower value 0.968 | S. cerevisiae deletion strains, locus YLR262C, strain YPT6 (second series), stronger effect = lower value 0.977 | S. cerevisiae deletion strains, locus YLR262C, strain YPT6, stronger effect = lower value 1.04 | S. cerevisiae deletion strains, locus YLR268W, strain sec22, stronger effect = lower value 1.02 | S. cerevisiae deletion strains, locus YLR320W, strain mms22, stronger effect = lower value 0.978 | S. cerevisiae deletion strains, locus YLR330W, strain CHS5, stronger effect = lower value 1.01 | S. cerevisiae deletion strains, locus YLR342W, strain FKS1 (second series), stronger effect = lower value 1.02 | S. cerevisiae deletion strains, locus YLR342W, strain FKS1, stronger effect = lower value 0.988 | S. cerevisiae deletion strains, locus YLR357W, strain rsc2, stronger effect = lower value 0.965 | S. cerevisiae deletion strains, locus YLR370C, strain arc18, stronger effect = lower value 0.981 | S. cerevisiae deletion strains, locus YLR371W, strain rom2, stronger effect = lower value 1.02 | S. cerevisiae deletion strains, locus YLR384C, strain iki3, stronger effect = lower value 0.969 | S. cerevisiae deletion strains, locus YLR418C, strain cdc73, stronger effect = lower value 1.02 | S. cerevisiae deletion strains, locus YML016C, strain PPZ1, stronger effect = lower value 1.01 | S. cerevisiae deletion strains, locus YML032C, strain rad52, stronger effect = lower value 1.01 | S. cerevisiae deletion strains, locus YML120C, strain ndi1, stronger effect = lower value 0.977 | S. cerevisiae deletion strains, locus YML124C, strain tub3, stronger effect = lower value 1.02 | S. cerevisiae deletion strains, locus YMR058W, strain fet3, stronger effect = lower value 0.969 | S. cerevisiae deletion strains, locus YMR078C, strain ctf18, stronger effect = lower value 1.02 | S. cerevisiae deletion strains, locus YMR125W, strain sto1, stronger effect = lower value 0.97 | S. cerevisiae deletion strains, locus YMR129W, stronger effect = lower value 0.979 | S. cerevisiae deletion strains, locus YMR205C, strain PFK2, stronger effect = lower value 0.992 | S. cerevisiae deletion strains, locus YMR223W, strain ubp8, stronger effect = lower value 1.02 | S. cerevisiae deletion strains, locus YMR231W, strain pep5, stronger effect = lower value 0.983 | S. cerevisiae deletion strains, locus YMR263W, strain SAP30, stronger effect = lower value 1.01 | S. cerevisiae deletion strains, locus YMR307W, strain GAS1, stronger effect = lower value 1.04 | S. cerevisiae deletion strains, locus YNL067W, strain RPL9B, stronger effect = lower value 1.01 | S. cerevisiae deletion strains, locus YNL071W, strain lat1, stronger effect = lower value 0.96 | S. cerevisiae deletion strains, locus YNL128W, strain TEP1, stronger effect = lower value 1.04 | S. cerevisiae deletion strains, locus YNL153C, strain GIM3, stronger effect = lower value 1.01 | S. cerevisiae deletion strains, locus YNL175C, strain NOP13, stronger effect = lower value 0.993 | S. cerevisiae deletion strains, locus YNL183C, strain NPR1, stronger effect = lower value 0.906 | S. cerevisiae deletion strains, locus YNL197C, strain WHI3, stronger effect = lower value 0.999 | S. cerevisiae deletion strains, locus YNL209W, strain ssb2, stronger effect = lower value 0.969 | S. cerevisiae deletion strains, locus YNL224C, strain SQS1, stronger effect = lower value 0.975 | S. cerevisiae deletion strains, locus YNL233W, strain BNI4, stronger effect = lower value 1 | S. cerevisiae deletion strains, locus YNL248C, strain rpa49, stronger effect = lower value 0.993 | S. cerevisiae deletion strains, locus YNL250W, strain rad50, stronger effect = lower value 1.01 | S. cerevisiae deletion strains, locus YNL271C, strain bni1, stronger effect = lower value 1.03 | S. cerevisiae deletion strains, locus YNL298W, strain CLA4, stronger effect = lower value 1.02 | S. cerevisiae deletion strains, locus YNL307C, strain MCK1, stronger effect = lower value 1.02 | S. cerevisiae deletion strains, locus YNL322C, strain KRE1 (second series), stronger effect = lower value 0.982 | S. cerevisiae deletion strains, locus YNL322C, strain KRE1, stronger effect = lower value 1.01 and 1.02 | S. cerevisiae deletion strains, locus YNR049C, strain mso1, stronger effect = lower value 0.969 | S. cerevisiae deletion strains, locus YNR052C, strain pop2, stronger effect = lower value 1.02 | S. cerevisiae deletion strains, locus YOL006C, strain TOP1, stronger effect = lower value 0.992 | S. cerevisiae deletion strains, locus YOL012C, strain htz1 0.885 | S. cerevisiae deletion strains, locus YOL147C, strain pex11, stronger effect = lower value 1.01 | S. cerevisiae deletion strains, locus YOR001W, strain rrp6, stronger effect = lower value 0.98 | S. cerevisiae deletion strains, locus YOR061W, strain CKA2, stronger effect = lower value 1.01 | S. cerevisiae deletion strains, locus YOR069W, strain VPS5, stronger effect = lower value 1.01 | S. cerevisiae deletion strains, locus YOR070C, strain gyp1, stronger effect = lower value 1.01 | S. cerevisiae deletion strains, locus YOR080W, strain dia2, stronger effect = lower value 0.976 | S. cerevisiae deletion strains, locus YOR083W, strain WHI5 (second series), stronger effect = lower value 1 | S. cerevisiae deletion strains, locus YOR083W, strain WHI5, stronger effect = lower value 0.976 | S. cerevisiae deletion strains, locus YOR106W, strain vam3, stronger effect = lower value 0.959 | S. cerevisiae deletion strains, locus YOR136W, strain idh2, stronger effect = lower value 1.02 | S. cerevisiae deletion strains, locus YOR144C, strain elg1, stronger effect = lower value 1.01 | S. cerevisiae deletion strains, locus YOR184W, strain ser1, stronger effect = lower value 1.01 | S. cerevisiae deletion strains, locus YOR231W, strain MKK1, stronger effect = lower value 0.977 | S. cerevisiae deletion strains, locus YOR265W, strain rbl2, stronger effect = lower value 0.978 | S. cerevisiae deletion strains, locus YOR270C, strain vph1, stronger effect = lower value 0.984 | S. cerevisiae deletion strains, locus YOR290C, strain snf2, stronger effect = lower value 0.963 | S. cerevisiae deletion strains, locus YOR316C, strain cot1, stronger effect = lower value 1.02 | S. cerevisiae deletion strains, locus YPL051W, strain arl3, stronger effect = lower value 0.987 | S. cerevisiae deletion strains, locus YPL055C, strain LGE1, stronger effect = lower value 0.988 and 1.06 | S. cerevisiae deletion strains, locus YPL078C, strain atp4, stronger effect = lower value 0.97 | S. cerevisiae deletion strains, locus YPL106C, strain sse1, stronger effect = lower value 1.01 | S. cerevisiae deletion strains, locus YPL240C, strain hsp82, stronger effect = lower value 0.973 | S. cerevisiae deletion strains, locus YPL241C, strain CIN2, stronger effect = lower value 1.01 | S. cerevisiae deletion strains, locus YPL256C, strain CLN2, stronger effect = lower value 0.956 | S. cerevisiae deletion strains, locus YPR119W, strain clb2, stronger effect = lower value 1.01 | S. cerevisiae deletion strains, locus YPR141C, strain kar3, stronger effect = lower value 1.02 | S. cerevisiae deletion strains, locus YPR163C, strain tif3, stronger effect = lower value 1.02 | S. cerevisiae deletion strains, locus YPR167C, strain met16, stronger effect = lower value 1.02 | S. cerevisiae deletion strains, strain wtn01, stronger effect = lower value 1.02 | S. cerevisiae strains, strain wild type, stronger effect = lower value 1.01
